Pf Dd2 growth: blocks in vitro growth of P. falciparum Dd2 | P. falciparum Dd2 growth, SYBR Green, 72 h | Potency, µM (doses to about 28.9 µM), for the others: top-dose activity, negative = inhibition, usual class: inhibitors | 120,000 compounds, 4.3% hits; active = well fitted inhibition curve with a large enough effect;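 also: plate controls were DMSO vehicle for no effect and reference drug for full effect; nearly all actives have a fitted effect of over 65% in size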
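Infected erythrocytes (Dd2, 0.3% parasitemia, 2.5% hematocrit final) are added to compound in RPMI-1640/Albumax II medium, grown 72 h at 37C in low oxygen, then lysed with saponin/Triton-X containing SYBR Green and read by fluorescence.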
An asterisk follows results filed as active; ! = not confirmed by another sample; [ ] = another dose, or the depositor's remark. Shown is part of a subset that was picked to be rich in hits. Potency is read from the fitted curve at half-maximal effect.

How did Cc1cccc(C)c1-n1ncc(C(=O)NCc2ccc3c(c2)OCO3)c1C1CCN(C(=O)OC(C)(C)C)CC1 do in these assays?
Pf Dd2 growth: -31%

What do the screens show for `COCCNC(=O)CN1C(=O)COc2ccc(S(=O)(=O)N3CCOCC3)cc21`?
Pf Dd2 growth: 14%

How did CC(=O)NC1(C)CCN(Cc2cnc(-c3ccccc3)s2)CC1 do in these assays?
Pf Dd2 growth: -8%[44.1 µM]

What do the screens show for `CCCNC(=O)[C@H]1CCC[C@H]1NC(=O)c1ccc(OC)cc1`?
Pf Dd2 growth: -14%

How did Cc1cc(C)n(CCCN(C)Cc2ccccc2C#N)n1 do in these assays?
Pf Dd2 growth: -19%

How did Cc1cnc(CC2CCCN(C(=O)N(C)C)C2)n1C(C)C (centres undefined) do in these assays?
Pf Dd2 growth: -11%

Results for COc1ccccc1C(=O)N(Cc1ccco1)Cc1ccccc1F ?
Pf Dd2 growth: -7%

How did Cc1ccc(N2C(=O)c3n[nH]c(C)c3C2c2ccc(C(C)C)cc2)cc1 (centres undefined) do in these assays?
Pf Dd2 growth: inactive

What do the screens show for `CCN(CC)C(=O)Cn1c(=O)n(-c2ccc(C)c(C)c2)c(=O)c2c3c(sc21)CCCCC3`?
Pf Dd2 growth: 33%

What do the screens show for `Cc1ccc(C)c(S(=O)(=O)c2cn(C)c3cc(N4CCCCC4C)c(F)cc3c2=O)c1` (centres undefined)?
Pf Dd2 growth: 11µM*

Results for Cc1cn2nc(C(=O)N3CCC(NC(=O)Cc4ccccc4C)CC3)cc2c(=O)[nH]1 ?
Pf Dd2 growth: inactive

What do the screens show for `CC(C)(C(=O)O)c1cnc(N2CCC(O)(CO)CC2)nc1N1CCOCC1`?
Pf Dd2 growth: -4%

How did Cn1ccnc1CN1C[C@@H](F)[C@@H](OCc2nc3ccccc3n2C)C1 do in these assays?
Pf Dd2 growth: -25%[44.1 µM]

How did COc1cccc(N2C(=O)NC(=NC3CCCC3)C23CCN([S+](=O)([O-])c2ccccc2)C3)c1 (centres undefined) do in these assays?
Pf Dd2 growth: 10%

Results for COc1cccc(NC(=O)N(Cc2cn(C)c3ccccc23)C2CCCCC2)c1 ?
Pf Dd2 growth: 2.8µM*

How did Cc1cccc(OCC(=O)N2CCN(Cc3cc(=O)n4nc(-c5ccccc5Cl)sc4n3)CC2)c1 do in these assays?
Pf Dd2 growth: 39%

Results for COc1cccc(CN2C(=O)C3(SCC(=O)N3c3cc(C)cc(C)c3)c3ccccc32)c1 (centres undefined) ?
Pf Dd2 growth: inactive

Results for CCN(CC)CCNC(=O)c1ccc2c(c1)N(S(C)(=O)=O)CC2 ?
Pf Dd2 growth: 24%

What do the screens show for `CCOC(=O)C1CCN(C(=O)CN2c3ccc(CC)cc3-c3ccccc3S2(=O)=O)CC1`?
Pf Dd2 growth: -1%

Results for Cc1ccc(CN2C(=O)C(O)(c3c(C)[nH]c4ccccc34)c3ccccc32)cc1 (centres undefined) ?
Pf Dd2 growth: -14%

How did COCCNC(=O)c1nc(-c2ccccc2OC)c2cnccn12 do in these assays?
Pf Dd2 growth: -8%[44.1 µM]

How did CCC(=O)NCC12CCC=C1N(C)C(=O)CC2 (centres undefined) do in these assays?
Pf Dd2 growth: -30%

What do the screens show for `COc1cc(C2CC(=O)N(CC(=O)Nc3ccccc3F)c3ccccc3S2)cc(OC)c1OC` (centres undefined)?
Pf Dd2 growth: 3.2µM*

Results for COc1ccc2nc3n(c2c1)[C@@H](CNC(=O)c1ccccc1)COC3 ?
Pf Dd2 growth: inactive

Results for CCn1nc(C)c(CN2CCC(C3CCNC3)CC2)c1C (centres undefined) ?
Pf Dd2 growth: 22%

How did CCCCNC(=O)CN1C(=O)CSc2ccc(S(=O)(=O)N3CCC(C)CC3)cc21 do in these assays?
Pf Dd2 growth: 0%

How did CC(C)c1noc(-c2cccn3c(CNC(=O)CCc4ccccc4)nnc23)n1 do in these assays?
Pf Dd2 growth: -7%

How did CCc1ccc(NC(=O)CSc2nccn2-c2cccc(C)c2C)cc1 do in these assays?
Pf Dd2 growth: 24%

How did COc1ccc(C[C@@H]2NC(=O)[C@H]3CN(C(=O)c4ccc(N(C)C)cc4)CCN3C2=O)cc1 do in these assays?
Pf Dd2 growth: inactive

How did CCOC(=O)c1cnc2c(C)cc(C)cc2c1Nc1ccccc1OCC do in these assays?
Pf Dd2 growth: 0%

Results for O=C1CC(c2ccccc2)Cc2[nH]c(=O)c(C(=O)Nc3cccc(Cl)c3)cc21 (centres undefined) ?
Pf Dd2 growth: -13%

Results for Cc1cc(C)c([S+](=O)([O-])c2nnn3c2nc(N2CCC(F)CC2)c2ccccc23)c(C)c1 ?
Pf Dd2 growth: 11µM*

Results for Cn1ncc(N2CCCC(CC(=O)NCC3CC3)C2)cc1=O (centres undefined) ?
Pf Dd2 growth: 2%
